# Activity calls are given as the source filed them.
# Experiments:
# Albumin (Bos taurus) = Albumin (Bos taurus) (UniProt P02769); assay: bovine serum albumin binders on microarray, profiling panel, artefact control for SMM control protein annotation, biochemical, small-molecule microarray, Alexa647 label, 635/667 nm fluorescence (AID 1118); conditions: BSA-A647 binding, fluorescence 635 nm, higher = more signal;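 also: score merges 667 nm emission intensity and signal-to-noise per printed compound spot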
# [1] = small-molecule microarray binders of probe aXIP, primary screen, biochemical, NeuroSMM set, 635/667 nm fluorescence (AID 1119); conditions: higher = more signal, called active from +8 up or from −8 down;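 also: probe is the protein aXip251-270 applied at 1 µg/mL to compound-printed slides; binding of probe to printed compounds measured as 667 nm fluorescence plus signal to noise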
# [2] = small-molecule binders of probe aNOTCH3, primary screen, biochemical, small-molecule microarray, 635/667 nm fluorescence (AID 1120); conditions: higher = more signal;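 also: probe is a biotin-tagged antibody raised against NOTCH3 rather than NOTCH3 protein; score merges spot fluorescence near 667 nm with spot signal to noise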
# [3] = small-molecule binders of probe aNOTCH2, primary screen, biochemical, small-molecule microarray, 635/667 nm fluorescence (AID 1121); conditions: higher = more signal;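 also: score merges feature fluorescence read at 667 nm with its signal to noise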
# [4] = target: Carbonic anhydrase 2 (Homo sapiens) (UniProt P00918); assay: CAII small-molecule binders, profiling panel, biochemical, small-molecule microarray, Alexa647-labelled CAII (AID 1122); conditions: CAII-A647 binding fluorescence, higher = more signal
# [5] = COS7 lysate on small-molecule microarray, probe aHis, 635 nm (AID 1123); conditions: COS7 cell lysate, fluorescence, higher = more signal;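 also: z-score combines 667nm fluorescence intensity with signal-to-noise per printed compound spot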
# [6] = compound binding in COS7 lysate, probe aLAP1, primary screen, cell lysate, small-molecule microarray (AID 1124); conditions: probe aLAP1, fluorescence, higher = more signal;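 also: lysate comes from COS7 cells expressing LAP1 and is applied at 0.3 µg/mL; score merges spot fluorescence near 667 nm with signal-to-noise over triplicate slides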
# Sam68 (KHDRBS1) = assay: Sam68 small-molecule binders, primary screen, biochemical, small-molecule microarray, 635 nm fluorescence (AID 1125); conditions: small-molecule microarray binding, higher = more signal;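 also: score merges 667 nm channel intensity with signal to noise over triplicate slides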
# [7] = test system: Chordin-like protein 2 (CHRDL2); assay: CHRDL2 small-molecule binders, primary screen, biochemical, small-molecule microarray, 635 nm fluorescence (AID 1126); conditions: small-molecule microarray binding, fluorescence 635 nm; higher = more signal;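 also: printed compound slides probed with Chrdl2 protein at 4 µg/mL for 1 h at 4 C; score merges 667 nm emission intensity with signal to noise over three replicate slides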
# [8] = target: Concanavalin-A (Canavalia ensiformis) (UniProt P02866); assay: ConA small-molecule binders, primary screen, artefact control for SMM control protein annotation, biochemical, small-molecule microarray, Alexa647 label, 635 nm (AID 1127); conditions: ConA-A647 binding fluorescence, higher = more signal;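 also: z combines 667 nm emission intensity with signal-to-noise across three replicate slides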
# [9] = anti-His antibody binders, primary screen, artefact control for SMM control protein annotation, biochemical, small-molecule microarray, 635 nm fluorescence (AID 1128); conditions: anti-His Alexa647 antibody binding, higher = more signal;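 also: score merges feature fluorescence with signal-to-noise for each printed compound spot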
# [10] = test system: Human papillomavirus type 1a E7 protein (residues 1-88); assay: HPV1a E7 small-molecule binders, primary screen, biochemical, small-molecule microarray, residues 1-88, 635 nm (AID 1129); conditions: small-molecule microarray binding, fluorescence 635 nm; higher = more signal
# [11] = target: Focal adhesion kinase 1 (Homo sapiens) (UniProt Q05397); assay: small-molecule microarray binders of FAK, primary screen, biochemical, 635/667 nm fluorescence, BSA, DTT (AID 1130); conditions: PTK2 binding, 635 nm fluorescence, higher = more signal;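 also: composite of spot emission at 667 nm and signal to noise over triplicate slides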
# [12] = test system: Fibrinogen (Alexa647-labelled); assay: fibrinogen binders on compound microarrays, profiling panel, artefact control for SMM control-protein annotation, biochemical, small-molecule microarray, 635/667 nm fluorescence (AID 1131); conditions: fibrinogen-A647 binding fluorescence, higher = more signal;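 also: z-score merges 667 nm fluorescence with per-spot signal-to-noise over triplicate slides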
# [13] = target: Follistatin (Homo sapiens) (UniProt P19883); assay: follistatin binders on small-molecule microarrays, primary screen, biochemical, small-molecule microarray, 635/667 nm fluorescence (AID 1132); conditions: FST binding, 635 nm fluorescence, higher = more signal
# [14] = target: Fibroblast growth factor 2 (Homo sapiens) (UniProt P09038); assay: FGF2 binders on small-molecule microarrays, primary screen, biochemical, small-molecule microarray, 635/667 nm fluorescence (AID 1133); conditions: small-molecule microarray binding, FGF2, fluorescence 635/667; higher = more signal
# [15] = mitochondrial membrane potential change in A549 cells, profiling panel, cell-based, JC-1 fluorescence, basal, 24 h, 100 nL (AID 1138); conditions: higher = more signal;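 also: A549 lung adenocarcinoma cells under basal conditions with no added stimulus; test concentration not given here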
# Lefty1 = Lefty1 binders on small-molecule microarrays, primary screen, biochemical, small-molecule microarray, 635/667 nm fluorescence (AID 1139); conditions: small-molecule microarray binding, fluorescence 635/667; higher = more signal
# [16] = test system: wheat germ agglutinin (Triticum aestivum), Alexa647-labelled; assay: wheat germ agglutinin binders on compound microarrays, profiling panel, artefact control for SMM control-protein annotation, biochemical, small-molecule microarray, 635/667 nm fluorescence (AID 1140); conditions: WGA-A647 binding, 635 nm fluorescence, higher = more signal;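 also: score merges 667 nm feature emission with signal to noise over triplicate slides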
# [17] = target: Luciferin 4-monooxygenase (Photinus pyralis) (UniProt P08659); assay: firefly luciferase enzyme inhibitors, primary screen, biochemical, luminescence, purified enzyme, 2006 set (AID 1141); conditions: SteadyGlo luminescence, 30 min, higher = more signal, called active from +8 up or from −8 down;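 also: cell-free assay with purified firefly luciferase at 100 ng per well in PBS; test concentration not given here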
# Chain of Luciferin 4-monooxygenase (Photinus pyralis) (P08659 whole entry, looked up): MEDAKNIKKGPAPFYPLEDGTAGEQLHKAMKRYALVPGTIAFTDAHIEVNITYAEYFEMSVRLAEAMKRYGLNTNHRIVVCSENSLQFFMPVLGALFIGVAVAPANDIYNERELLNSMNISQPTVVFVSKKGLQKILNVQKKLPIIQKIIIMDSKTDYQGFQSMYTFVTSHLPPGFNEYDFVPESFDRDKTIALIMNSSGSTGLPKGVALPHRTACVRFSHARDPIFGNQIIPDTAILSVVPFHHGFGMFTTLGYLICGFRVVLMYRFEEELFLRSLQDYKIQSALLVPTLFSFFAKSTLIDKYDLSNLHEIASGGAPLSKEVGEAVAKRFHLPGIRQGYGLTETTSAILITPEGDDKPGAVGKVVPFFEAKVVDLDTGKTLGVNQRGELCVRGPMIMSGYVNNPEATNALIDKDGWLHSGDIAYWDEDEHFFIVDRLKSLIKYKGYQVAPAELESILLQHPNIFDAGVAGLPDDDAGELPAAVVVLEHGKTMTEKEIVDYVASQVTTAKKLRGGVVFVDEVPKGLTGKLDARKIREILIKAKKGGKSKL
# Chain of Focal adhesion kinase 1 (Homo sapiens) (Q05397 whole entry, looked up): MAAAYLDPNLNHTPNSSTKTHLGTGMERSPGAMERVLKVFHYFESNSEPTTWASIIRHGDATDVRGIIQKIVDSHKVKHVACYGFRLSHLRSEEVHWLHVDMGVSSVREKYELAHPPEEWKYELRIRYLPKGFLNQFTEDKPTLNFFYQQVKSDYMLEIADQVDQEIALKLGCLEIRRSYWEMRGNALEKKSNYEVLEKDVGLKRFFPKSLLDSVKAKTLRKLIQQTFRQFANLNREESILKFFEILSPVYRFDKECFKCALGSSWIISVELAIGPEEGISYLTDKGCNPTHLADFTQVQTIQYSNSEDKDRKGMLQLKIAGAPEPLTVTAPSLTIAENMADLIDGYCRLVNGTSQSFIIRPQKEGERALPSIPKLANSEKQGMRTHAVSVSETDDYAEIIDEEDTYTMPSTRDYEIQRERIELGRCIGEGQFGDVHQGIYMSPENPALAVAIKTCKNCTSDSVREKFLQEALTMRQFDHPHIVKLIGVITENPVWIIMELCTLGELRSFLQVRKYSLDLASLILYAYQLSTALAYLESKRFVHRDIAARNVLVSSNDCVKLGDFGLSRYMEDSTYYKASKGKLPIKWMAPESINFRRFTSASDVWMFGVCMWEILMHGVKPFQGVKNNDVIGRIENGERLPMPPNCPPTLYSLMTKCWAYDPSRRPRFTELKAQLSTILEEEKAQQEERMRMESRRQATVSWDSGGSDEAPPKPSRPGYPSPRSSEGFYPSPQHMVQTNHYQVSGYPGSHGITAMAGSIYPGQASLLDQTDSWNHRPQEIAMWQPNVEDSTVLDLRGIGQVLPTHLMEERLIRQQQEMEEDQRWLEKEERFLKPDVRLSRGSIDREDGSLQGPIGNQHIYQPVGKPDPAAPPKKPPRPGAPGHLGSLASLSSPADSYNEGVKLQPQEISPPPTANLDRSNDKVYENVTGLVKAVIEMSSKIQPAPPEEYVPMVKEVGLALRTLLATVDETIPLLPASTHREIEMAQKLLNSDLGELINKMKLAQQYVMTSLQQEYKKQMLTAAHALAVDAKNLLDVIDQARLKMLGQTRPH
# Chain of Follistatin (Homo sapiens) (P19883 whole entry, looked up): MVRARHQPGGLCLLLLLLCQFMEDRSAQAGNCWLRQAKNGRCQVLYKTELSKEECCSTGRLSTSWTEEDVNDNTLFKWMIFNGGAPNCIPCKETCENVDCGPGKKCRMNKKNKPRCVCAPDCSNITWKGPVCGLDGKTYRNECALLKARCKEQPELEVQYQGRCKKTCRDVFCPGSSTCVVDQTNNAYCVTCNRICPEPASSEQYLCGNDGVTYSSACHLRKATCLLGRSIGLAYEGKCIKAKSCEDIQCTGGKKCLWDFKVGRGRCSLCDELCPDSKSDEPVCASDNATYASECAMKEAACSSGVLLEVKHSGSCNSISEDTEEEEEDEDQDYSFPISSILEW
# Chain of Fibroblast growth factor 2 (Homo sapiens) (P09038 whole entry, looked up): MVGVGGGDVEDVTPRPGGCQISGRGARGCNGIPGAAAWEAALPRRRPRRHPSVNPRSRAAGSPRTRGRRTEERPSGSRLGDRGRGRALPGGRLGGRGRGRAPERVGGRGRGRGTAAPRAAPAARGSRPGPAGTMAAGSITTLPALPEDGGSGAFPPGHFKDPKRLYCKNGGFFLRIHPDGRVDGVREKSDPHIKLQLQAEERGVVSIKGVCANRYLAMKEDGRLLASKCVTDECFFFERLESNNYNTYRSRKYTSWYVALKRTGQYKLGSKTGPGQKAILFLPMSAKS
# Chain of Concanavalin-A (Canavalia ensiformis) (P02866 whole entry, looked up): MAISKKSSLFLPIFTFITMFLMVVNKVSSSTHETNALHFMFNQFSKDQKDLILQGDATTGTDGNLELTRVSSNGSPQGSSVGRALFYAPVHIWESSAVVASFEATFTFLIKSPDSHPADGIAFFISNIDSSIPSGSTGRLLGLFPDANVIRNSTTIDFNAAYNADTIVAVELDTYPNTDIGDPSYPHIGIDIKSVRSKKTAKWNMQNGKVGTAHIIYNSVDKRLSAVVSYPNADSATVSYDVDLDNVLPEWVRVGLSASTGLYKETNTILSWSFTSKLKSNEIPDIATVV
# Chain of Albumin (Bos taurus) (P02769 whole entry, looked up): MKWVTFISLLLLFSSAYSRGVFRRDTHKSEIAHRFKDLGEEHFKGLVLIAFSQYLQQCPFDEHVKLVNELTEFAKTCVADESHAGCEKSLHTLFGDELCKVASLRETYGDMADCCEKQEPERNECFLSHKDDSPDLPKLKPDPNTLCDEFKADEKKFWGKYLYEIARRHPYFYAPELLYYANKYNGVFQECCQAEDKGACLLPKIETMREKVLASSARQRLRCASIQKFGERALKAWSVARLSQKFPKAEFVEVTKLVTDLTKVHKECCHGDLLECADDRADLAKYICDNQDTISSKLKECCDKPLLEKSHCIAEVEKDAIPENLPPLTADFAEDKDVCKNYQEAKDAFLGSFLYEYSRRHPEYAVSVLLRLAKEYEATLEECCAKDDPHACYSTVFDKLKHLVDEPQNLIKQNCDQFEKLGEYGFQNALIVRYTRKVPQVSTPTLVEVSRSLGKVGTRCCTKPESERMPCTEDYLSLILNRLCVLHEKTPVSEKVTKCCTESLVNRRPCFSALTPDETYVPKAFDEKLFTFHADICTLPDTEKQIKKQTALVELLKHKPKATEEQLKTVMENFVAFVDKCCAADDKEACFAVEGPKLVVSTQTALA
Compound,composite z-score (Albumin (Bos taurus)),composite Z-score [1],composite z-score [2],composite z-score [3],composite z-score [4],composite z-score [5],composite z-score [6],composite z-score (Sam68 (KHDRBS1)),composite z-score [7],composite z-score [8],composite z-score [9],composite z-score [10],composite z-score [11],composite z-score [12],composite z-score [13],composite z-score [14],z-score [15],composite z-score (Lefty1),composite z-score [16],z-score [17]
CCc1cc2c(nc1CC)CCN(CCC(C)=NOC(C)CN1CCCCc3nc(C)c(C)cc31)C2 (stereo not given),0.0846,0.73 (inactive),0.0696,-0.0194,0.467,1.64,0.304,1.28,0.911,1.17,0.575,1.18,-0.048,0.874,1.18,0.557,2.45,0.979,0.439,-0.0579 (inactive)
COC(=O)[C@@H]1CC[C@H](C)[C@@H](c2ccc(C)cc2)N1C(=O)c1ccc(C=NOC[C@@H](O)[C@H]2O[C@@H]3OC(C)(C)O[C@@H]3[C@H]2O)cc1,0.333,-0.187 (inactive),-0.0014,-0.128,0.368,0.424,0.228,1.02,0.402,0.736,0.266,1.03,0.158,0.953,0.49,0.63,-1.78,0.367,0.506,-0.297 (inactive)
CC(CCN1CCCCc2nc(C)c(C)cc21)=NO[C@H](C)c1cn([C@@H]2COC[C@H]2O)nn1,0.43,-1.61 (inactive),0.156,0.0097,0.616,0.298,0.0986,1.2,1.49,0.685,0.968,0.12,0.422,0.41,1.26,1.33,-0.624,1.38,-0.0522,1.05 (inactive)
CC(C)=NOC(C)CN1CCCCc2nc(C)c(C)cc21 (stereo not given),0.673,0.761 (inactive),0.169,-0.0859,0.418,0.951,0.045,0.313,0.732,0.109,0.734,-0.368,-0.368,0.755,0.886,0.234,0.23,0.603,-0.0583,-0.327 (inactive)
Cc1cc2c(nc1C)CCCCN2CC(O)CN1CCCc2nc(-c3ccc(Br)cc3)ccc21 (stereo not given),0.466,-0.211 (inactive),0.298,0.0067,0.493,0.417,0.293,0.754,0.613,0.783,0.819,0.582,0.171,-0.564,1.06,0.709,1.59,0.998,0.765,-0.802 (inactive)
CC(=O)OC[C@H]1O[C@H](CC=NOC[C@@H](O)COCc2ccco2)C=C[C@@H]1OC(C)=O,0.037,0.328 (inactive),0.282,-0.0022,-0.287,-0.37,-0.14,0.586,1.46,-0.389,0.526,-0.193,0.0925,-0.629,1.38,1.54,0.548,1.52,-0.327,0.642 (inactive)
C#CCCCON=C1[C@H]2CCn3c(=O)n(Cc4cc5c(cc4Cl)OCO5)c(=O)n3[C@H]2[C@H](O)[C@@H]2O[C@H]12,-0.252,-0.141 (inactive),-0.0178,-0.106,-0.0303,-0.138,-0.122,0.431,0.424,0.656,0.229,0.522,-0.383,0.0676,0.751,0.486,0.146,0.748,-0.232,0.303 (inactive)
CC(C)CON=C1C[C@@H](O)[C@@H](O)[C@@H]2[C@@H]3C(=O)N([C@@H](C)c4ccccc4)C(=O)[C@@H]3CC[C@@H]12,0.538,-0.293 (inactive),-0.145,-0.153,-0.139,-0.039,-0.0296,0.132,0.417,0.0928,0.0924,0.124,-0.164,0.501,-0.319,0.114,-0.655,-0.162,0.252,0.999 (inactive)
CCN1C(=O)[C@H]2[C@H]3[C@H](O)[C@H](O)CC(=NOC[C@@H](O)COCc4ccco4)[C@H]3CC[C@H]2C1=O,0.532,0.525 (inactive),-0.18,-0.16,0.093,-0.303,0.0965,0.971,1.5,-1.26,-1.13,-0.516,0.0699,-0.554,1.39,1.66,0.0801,1.55,-0.976,-0.941 (inactive)
CCOC(=O)CCN1C(=O)[C@H]2[C@H]3[C@H](O)[C@H](O)CC(=NO[C@@H]4O[C@H](CO)[C@@H](O)[C@H](O)[C@H]4O)[C@@H]3CC[C@H]2C1=O,0.83,0.397 (inactive),0.207,-0.0698,0.381,0.279,-0.0046,1.3,1.04,0.322,0.818,1.12,0.118,0.854,1.22,1.22,-0.102,1.4,0.829,-0.115 (inactive)
CC(C)=CCCC(C)=CCON=C1[C@H]2CCn3c(=O)n(-c4ccccc4)c(=O)n3[C@H]2[C@H](O)[C@@H]2O[C@H]12,0.271,0.0213 (inactive),0.185,-0.14,0.464,1.18,0.353,1.22,1.02,0.763,0.645,1.14,0.274,0.712,1.19,0.765,0.334,0.808,0.505,-0.416 (inactive)

# From PubChem BioAssay
